# Source: PubChem (National Center for Advancing Translational Sciences (NCATS))
# Most compounds without a hit are left out; they make up all but 8% or so of the library.
# MCF10A rerep: A quantitative high throughput screen for small molecules that induce DNA re-replication in MCF 10a normal breast cells | MCF 10A DNA re-replication, Hoechst nuclear intensity, 48 h | Potency, µM (top dose mostly 46.1 µM), usual class: activators | actives 2.9% (n = 350,000) | AID 624296, 2012; also: nearly all actives have a fitted effect of over 50% in size
# KB-3-1 cytotox: qHTS assay for MDR1-selective chemotherapeutics: Primary screen using the parental adenocarcinoma cell KB-3-1; KB-3-1 viability, CellTiter-Glo ATP luminescence, 72 h; Potency, µM (doses to about 46.1 µM), actives largely listed as cytotoxic; actives 1.4% (n = 400,000); AID 1347075, 2019; also: nearly all actives have a fitted effect of over 60% in size
#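 Cells are dispensed, compounds pinned in, plates held at 37 °C for 72 h, then CellTiter-Glo is added and luminescence read after 10 minutes. Cell line: parental KB-3-1 in phenol-red-free DMEM, 10% FBS.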
# HT1080-NT tox: qHTS for induction of synthetic lethality in tumor cells producing 2HG: qHTS for the HT-1080-NT fibrosarcoma cell line; Potency, µM (doses to about 46.1 µM), actives largely listed as cytotoxic; HT-1080-NT fibrosarcoma viability, CellTiter-Glo ATP luminescence, 48 h; actives 1.6% (n = 360,000);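 also: NT is the 2HG producing partner of a matched IDH1 knockdown line; nearly all actives have a fitted effect of over 55% in size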
#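 Viability of the 2HG-overproducing fibrosarcoma line after 48 hours of compound exposure at 37 degrees C was determined by luminescence with CellTiter-Glo, and concentration-effect curves were then fitted and categorized.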
# HT1080 IDH1KD tx: qHTS for induction of synthetic lethality in tumor cells producing 2HG: qHTS for the HT-1080-IDH1KD cell line | HT-1080 IDH1 knockdown viability, ATP luminescence, 48 h | Potency, µM (titrated, usually from 46.1 µM), usual class: cytotoxic | actives 2% (n = 360,000) | AID 686971, 2013
#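 CellTiter-Glo luminescence after 48 h compound exposure at 37 degrees C of IDH1-knockdown HT-1080 cells in 5% FBS RPMI. %Activity scaled between DMSO wells and cell-free media wells, with curves fitted and assigned curve classes.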
# SW480 rerep: A quantitative high throughput screen for small molecules that induce DNA re-replication in SW480 colon adenocarcinoma cells. Potency, µM (highest dose often 46.1 µM), actives largely listed as activators. AID 624297, 2012. SW480 DNA re-replication, Hoechst DNA content imaging, 48 h. actives 1.8% (n = 340,000); also: nearly all actives have a fitted effect of over 55% in size
#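 Quantitative HTS format with DMSO vehicle controls; 48 hr drug incubation at 37 C, then 40 min Hoechst staining and scanning imager measurement at 405 nm excitation.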
# KB-V1 MDR tox: qHTS assay for MDR1-selective chemotherapeutics: Primary screen using the drug-selected MDR subline cells KB-V1. KB-V1 MDR cells viability, CellTiter-Glo, 72 h. Potency, µM (series often up to 46.1 µM), hits mostly cytotoxic. actives 3.4% (n = 400,000). AID 1347076, 2019; also: nearly all actives have a fitted effect of over 60% in size
#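 Luminescent ATP read-out (CellTiter-Glo, 10 min) measures survival of drug-selected KB-V1 MDR cells after 72 h, 37 degrees C compound exposure. Medium: phenol-red-free DMEM, 10% FBS. Values from fitted concentration-response curves.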
# Hits are given with their value; . = inactive; ? = inconclusive; / = no result shown; [ ] = another dose, or the depositor's remark. Calls follow the shape of the dose curve; as a rule, active = well fitted curve in the direction sought with a large enough effect; inconclusive = small, poorly fitted or top-dose-only effect, or another doubt; inactive = no such curve, though single readings can be large; an effect the other way counts as inactive or inconclusive.
SMILES,MCF10A rerep,KB-3-1 cytotox,HT1080-NT tox,HT1080 IDH1KD tx,SW480 rerep,KB-V1 MDR tox
CC(C)c1ccc(C2NC(=O)NC3=C2CCc2ccccc23)cc1 (configuration not stated),?,15µM,.,.,.,18µM
S=C(NCCNC(=S)Nc1ccccc1Cl)Nc1ccccc1Cl,.,.,.,.,.,.
COc1cc(CN2CCNC(=O)C2CC(=O)NCCCC2CCCC2)cc(OC)c1 (configuration not stated),.,.,.,.,.,.
Cc1[nH]c2ccccc2c(=O)c1CN1CCCCCC1,.,.,.,.,.,?
Cc1ccc(S(=O)(=O)N2CCN(CC(O)CN3CCOCC3)CC2)cc1 (configuration not stated),?,.,.[9.24 µM],.,?,.
O=C(NC(c1ccc(F)cc1)c1ccc2ccccc2n1)C1CCN(CCOc2ccc(F)cc2)CC1 (configuration not stated),/,?,?,9.2µM,/,18µM
Cc1nn(C(=O)c2ccccc2)c(C)c1S(=O)(=O)N1CCCCCC1,/,.,/,/,/,?
O=C(c1ccccc1)c1c[nH]cc1-c1ccccc1,.,.,.,.,.,.
Cn1nnnc1SCCNCc1ccccc1OCc1ccc(Cl)cc1,.,.,?,?,.,.
CC12CC(c3ccccc3O1)N(C(=O)c1ccco1)C(=S)N2c1ccc(F)cc1 (configuration not stated),12µM,.,?,?,.,.
CCCCCOc1ccc(NC(=O)Cn2c(-c3nonc3N)nc3ccccc32)cc1,/,.,/,/,/,?
O=C(CC(=O)c1ccccc1)CC(O)(C=Cc1ccccc1)c1ccccc1 (configuration not stated),?,.,.,?,?,.
Cc1ccc(CNC(=O)C2CC(c3ccccc3F)=NO2)cc1 (configuration not stated),3.3µM,.,?,?,?,.
CCN(CC(=O)Nc1ccc(NC(C)=O)cc1)C(=O)c1ccc(N2C(=O)c3ccccc3C2=O)cc1,.,.,.,.,.,.
S=C(NC1CCCCC1)N(CCc1nc2ccccc2[nH]1)C1CCCC1,.,?,.,.,.,16µM
Cc1cc(N2CCN(C)CC2)nc2ccc(NC(=S)N3CCN(c4cccc(Cl)c4)CC3)cc12,7.31µM,.,.,.,9.2µM,.
CCOC(=O)c1cccc(NC(=O)c2c(NCc3ccccc3)[nH]c(=O)[nH]c2=O)c1,5.8µM,?,?,?,?,?
CCOc1cc(OCC)c(C(=O)CCC(=O)O)cc1OCC,.,/,/,/,.,/
O=C(CSc1ccc(Cl)cc1)Nc1cccc(-c2nc3ccccc3[nH]2)c1,18µM,.,.,?,.,.
CCOc1ccccc1NC(=O)CSC1=C(C#N)C(c2ccco2)C(C(=O)Nc2nc3ccccc3s2)=C(C)N1 (configuration not stated),?,.,.,.,3.7µM,.
O=[N+]([O-])c1cc(Br)c(Nc2ccccc2)c([N+](=O)[O-])c1,?,?,?,3.3µM,?,16µM
O=C(Nc1ccccc1N1CCOCC1)C1CCN(S(=O)(=O)c2ccc(F)cc2)CC1,.,.,.,.,.,?
COc1ccc(Cn2c(N)c(C#N)c3nc4ccccc4nc32)cc1OC,?,.,.,.,10µM,.
CC1CCCCN1C(=O)CSc1nnc(-c2ccccc2Cl)o1 (configuration not stated),/,.,/,/,/,.
Cc1cccc(OCC(=O)Nc2cc(C)c(O)c(-c3nc4ccccc4o3)c2)c1,/,.,/,/,/,.
Clc1ccc(Nc2nc(NCCN3CCOCC3)nc(N3CCOCC3)n2)cc1,?,?,?,.[9.24 µM],9.2µM,?
O=C(CN1CCCCC1)Nc1ccccc1Oc1ccccc1,18µM,.,?,.,.,.
CCCNC(=O)CNC(=S)N(Cc1cc(OC)c(OC)c(OC)c1)C1CCCC1,.,.,.,.,.,16µM
